MOR-DOR inv ag-1: inverse agonist of human OPRM1-OPRD1 heterodimerization | inhibition, % at 9.3 µM | P35372+P41143 | 0.21% of 340,000 active | cell-based MOR-DOR heterodimer luminescence, inverse agonism; in the data active = inhibition above about 22%, passing the limit was not always enough;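 note: 0% = cells with DMSO and 100% = wells without cells with DMSO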
HTR2A ag: agonists of mouse serotonin 5-HT2A receptor (HTR2A) | P35363 | CHO-K1 mHTR2A beta-arrestin complementation, luminescence; percent of 30 µM serotonin response | activation, % at 7.6 µM | 0.66% of 360,000 active;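 active = activation above a run cutoff, the mean activation of all tested compounds plus 3 SD, cut at about 14% in these data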;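 note: 0% = plate median of compound wells and 100% = 30 µM serotonin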
HTR5A inv ctr: HTR5A inverse agonism, opioid heterodimer counter-screen; HTR5A cell line, luminescence; inhibition, % at 9.3 µM; 0.083% of 340,000 active; P47898; AID 504634; in the data active = inhibition mostly above about 23%, no sharp cut-off; inactive = mostly below about 18%;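 note: 0% = cells with DMSO and 100% = no-cell wells with DMSO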
HTR5A ag ctr: activates human HTR5A in OPRM1-OPRD1 agonist counter-screen | P47898 | HTR5A agonist assay, luminescence, cell-based | activation, % at 9.3 µM | 0.61% of 340,000 active | AID 504692; in the data active = activation mostly above about 9.5%, no sharp cut-off; inactive = mostly below about 7.6%;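 note: 0% = cells with vehicle only and 100% = reference agonist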
MOR-DOR ag: OPRM1-OPRD1 heterodimerization agonism; 0.3% of 340,000 active; activation, % at 9.3 µM; cells, luminescence; AID 504326; in the data active = activation above about 18%;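 note: 0% = vehicle-treated cells and 100% = reference agonist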
MOR-DOR inv ag-2: counter-screen for HTR5A inverse agonists: OPRM1-OPRD1 heterodimerization inverse agonism; shares compounds with HTR5A inv ctr; U2OS counter-screen cells, complementation luminescence; inhibition, % at 9.3 µM; 190 tested, under 10 active; AID 504912;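 note: 0% = cells with DMSO and 100% = wells without cells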
HTR5A inv confrm: HTR5A (human) inverse agonism, confirmation. inhibition, % at 9.3 µM. 190 tested, under 10 active. shares compounds with HTR5A inv ctr. HTR5A-expressing cells, luminescence;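 note: 0% = cells with DMSO and 100% = no cells with DMSO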
* marks the source's active call; other numbers are inactive results; i = inactive; nt = not tested or not shown. Compounds with a hit are over-represented: about 1.6% of the library has one in this group of screens. Unless noted, the rule behind the calls is not given here.

SMILES	MOR-DOR inv ag-1	HTR2A ag	HTR5A inv ctr	HTR5A ag ctr	MOR-DOR ag	MOR-DOR inv ag-2	HTR5A inv confrm
COc1ccc(CCCNC(=O)C2(C)Cc3c(-c4cccc(C(N)=O)c4)ccnc3O2)cc1 (stereo not drawn)	nt	-1	nt	nt	nt	nt	nt
CCOC(=O)C1CCN(C(c2ccccn2)c2c(C)[nH]c3ccccc23)CC1 (stereo not drawn)	-12	7	1	2	2	nt	nt
CCOC(=O)C1=C(C)NC(=O)NC1c1ccc(-c2ccccc2F)o1 (stereo not drawn)	-11	11	-27	-1	2	nt	nt
O=[N+]([O-])c1ccc2nc(NN=Cc3ccc(O)cc3)sc2c1	11	-5	30*	-7	-2	-25	0
O=C(NCc1cccs1)C1CCCN1C(=O)Nc1ccc(F)cc1 (stereo not drawn)	18	-1	-6	-2	-3	nt	nt
Cc1cc(C)nc(N/N=C/c2cc(Br)ccc2O)n1	-11	-25	33*	-11	2	23	3
OC(CN1CCN(C(c2ccccc2)c2ccccc2)CC1)c1ccc(Br)cc1 (stereo not drawn)	-22	-10	-15	4	5	nt	nt
COc1ccc(C(=O)NCC(=O)NCC(c2ccco2)N(C)C)cc1OC (stereo not drawn)	-2	-2	13	-4	0	nt	nt
CC1(C(=O)NS(=O)(=O)c2ccc(C#N)cc2)CCN1C(=O)c1cccc2ccccc12 (stereo not drawn)	nt	-1	nt	nt	nt	nt	nt
CC1(C)NC(=O)N(CCC(=O)Nc2ccc(C(C)(C)C)cc2)C1=O	nt	4	nt	nt	nt	nt	nt
COc1cc(C(CCN2CCOCC2)c2c(OC)cc(OC)c3c(-c4ccccc4)cc(=O)oc23)cc(OC)c1OC (stereo not drawn)	1	-5	17*	-5	0	-7	2
O=C(C[n+]1ccccc1)N/N=C/c1cc(Br)cc(Br)c1O	25	-37	41*	-12	-6	5	34
COCCN1C(=O)CCC1(C)c1nnnn1-c1ccc2c(c1)OCCO2 (stereo not drawn)	nt	11	nt	nt	nt	nt	nt
Cc1ccc(/C=C/c2nnc(-c3ccc(C)cc3)o2)cc1	-13	0	42*	-18	2	-42	-199
CC1=C(C(=O)N2CCCCCC2)CC(CC(=O)NC(c2ccccc2)c2ccccc2)C(=O)N1CCC1=CCCCC1 (stereo not drawn)	nt	-4	nt	nt	nt	nt	nt
CN(C)S(=O)(=O)c1ccc(Cl)c(C(=O)OCC(=O)NC(=O)NC2CCCC2)c1	-8	-1	96*	1	2	-16	14
CSc1ccc(/C=N/n2c(Cc3ccc(Br)cc3)n[nH]c2=S)cc1	-30	3	32*	-13	6	-39	13
OCC[C@@H]1C[C@H](O)[C@@H](O)[C@@]2(OCCCc3ccccc32)O1	0	8	44*	-17	0	-5	3
Cc1cccnc1C1=NOC(Cc2ccccc2)C(=O)N1Cc1ccccc1F (stereo not drawn)	nt	5	nt	nt	nt	nt	nt
CCCCC[C@H](O)/C=C/C1C(=O)C=C[C@H]1C/C=C\CCCC(=O)OC (stereo partly drawn)	0	0	-18	5	0	nt	nt
O=C(NNc1ccc([N+](=O)[O-])cn1)Nc1ccc(N=Nc2ccccc2)cc1	-14	2	36*	-9	3	-45	18
O=C1N[C@@H](Cc2ccccc2)COC(=O)[C@H](Cc2ccc(F)cc2)CC/C=C/C[C@@H]1CC(=O)N(CCO)Cc1ccccc1	2	-7	37*	-2	0	-52	-8
O=C(CSC1=N/C(=C/c2ccc(Cl)c(Cl)c2)C(=O)N1c1ccccc1F)NC1CC1	8	-2	37*	-1	-1	-24	14
O=[N+]([O-])c1cccc(C=NNc2ccc3ccccc3n2)c1O	11	-12	35*	-9	-2	13	47*
COc1ccc(/C=C/C(=O)NC(=S)NNC(=O)c2cccs2)cc1	23	-2	42*	-7	-4	4	-18
COc1cccc(CNC(=O)Cc2ccc(S(=O)(=O)N3CCOCC3)s2)c1	-13	8	38*	-15	2	49*	-5
Cc1cccc(-c2cnc(C(O)c3ccc(Cl)cc3C)[nH]2)c1 (stereo not drawn)	nt	-6	nt	nt	nt	nt	nt
CCc1cnc(Nc2nc(C(N)c3ccccc3Cl)cs2)nc1 (stereo not drawn)	nt	0	nt	nt	nt	nt	nt
O=C(NCCc1nc(-c2ccccc2Cl)no1)c1ccccc1	9	-10	-8	3	-2	nt	nt

Screening data from PubChem BioAssay.
